Source: PubChem BioAssay (The Scripps Research Institute Molecular Screening Center)
hcDAF-12 act – H. contortus DAF-12 nuclear receptor activators, primary screen, cell-based, luminescence, HEK293, lit1-tk-luc reporter; HEK293 hcDAF-12 lit1-tk-luc reporter; 0% DMSO, 100% Δ7-dafachronic acid; activation, % at 6.8 µM; 370,000 compounds, 1.4% hits; AID 652067, 2013;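 active = activation above the mean of all tested compounds plus 3 SD, cut at about 5.5% in these data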
DAX1 inh-1 – DAX1 (NR0B1) inhibitors, primary screen, cell-based, HEK293, Gal4-DAX1, luciferase luminescence. HEK293 Gal4-DAX1 luciferase reporter. inhibition, % at 6.75 µM. 340,000 compounds, 0.99% hits;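 active = inhibition above the mean over all tested compounds plus 3 SD, cut at about 4.2% in these data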;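 note: inhibition shows as a rise in luminescence from relieved DAX1 repression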
Target sequence (P51843 207-470 limits assumed): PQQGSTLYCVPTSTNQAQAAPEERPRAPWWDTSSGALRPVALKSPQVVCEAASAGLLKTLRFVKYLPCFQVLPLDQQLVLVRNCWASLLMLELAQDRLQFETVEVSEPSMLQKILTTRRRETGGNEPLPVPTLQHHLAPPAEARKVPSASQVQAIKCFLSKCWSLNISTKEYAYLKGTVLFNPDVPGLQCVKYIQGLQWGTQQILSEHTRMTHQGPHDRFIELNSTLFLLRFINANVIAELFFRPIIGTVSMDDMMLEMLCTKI
ssDAF-12 act – S. stercoralis DAF-12 nuclear receptor activators, primary screen, cell-based, luminescence, HEK293, GRIP1 co-expression, lit1-tk-luc; HEK293 ssDAF-12/GRIP1 lit1-tk-luc reporter; % of 3 µM dafachronic acid response; activation, % at 6.8 µM; 370,000 compounds, 1% hits;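 active = activation above the mean over all tested compounds plus 3 SD, cut at about 0.9% in these data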
DAX1 inh-2 – DAX1 (NR0B1) inhibitors on StAR promoter, primary screen, cell-based, luminescence, SF-1 (NR5A1), full-length DAX-1; HEK293T StAR-luciferase reporter, SF-1/DAX-1 repression relief; AID 652010, 2013; inhibition, % at 6.8 µM; 370,000 compounds, 1.1% hits;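 active = inhibition above the mean over all tested compounds plus 3 SD, cut at about 3.6% in these data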;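 note: higher inhibition means more luminescence from relief of DAX-1 repression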
hgDAF-12 ag – H. glycines DAF-12 receptor agonists, primary screen, cell-based, luminescence, HEK293, GAL4 fusion, UAS-luciferase; Nuclear hormone receptor DAF-12 (Heterodera glycines), GAL4 fusion; HEK293 GAL4-hgDAF12 UAS-luciferase reporter, agonist luminescence; normalized to butyrate control; activation, % at 6.8 µM; 370,000 compounds, 1.8% hits;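 active = activation above a cutoff set at the mean of all screened compounds plus 3 SD, cut at about 10% in these data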
Hits are given with their value; 0 = inactive; - = no result shown. A selection: hits, their analogues and other compounds. The true share with any hit is near 4.1%.

SMILES	hcDAF-12 act	DAX1 inh-1	ssDAF-12 act	DAX1 inh-2	hgDAF-12 ag
C[C@@H]1COc2cccc(NCCO)c2S(=O)(=O)N1	0	-	0	0	0
Cc1ccc(NC(=O)c2ccc(OCC3CCCO3)cc2)cc1 (stereo unspecified)	0	0	0	0	12
COCCN(Cc1cc2cc(C)ccc2n2nnnc12)C(=S)Nc1ccc(C)cc1	0	4.6	0	0	0
Cc1csc(SCC(=O)Nc2oc(C)c3c(C)n[nH]c(=O)c23)n1	0	0	0	0	0
O=C(Nc1ccc(C(=O)c2ccccc2)cc1)c1ccccc1	0	0	0	0	11.2
Cc1nc2ccc(NC(=O)c3ccc4ccccc4n3)cc2s1	0	0	0	0	0
Cc1cccc(NC(=O)Nc2nc3ncccn3c2-c2ccccc2)c1	0	-	0	0	0
COc1cccc(N2CCN(C(=O)Cn3c(=O)oc4ccccc43)CC2)c1	0	4.3	0	0	0
CC(/C=C/C(=O)c1ccc(C)cc1)=C\c1ccccc1	0	5.3	0	0	0
COc1ccc(C(=O)Nc2ccc(C3(C#N)CCCC3)cc2)cc1	0	0	0	0	0
COc1ccccc1C(=O)Nc1nc2cc3c(cc2s1)OCO3	0	0	0	0	12
COc1ccccc1-c1cc(C(=O)N2CCN(c3ccc(F)cc3)CC2)no1	0	0	0	0	0
Cc1ccccc1-c1ccc2c(c1)[C@@H]1C[C@H]3[C@@H](CN1CC2)[C@H](C)ON3C	0	-	0	0	0
COC(c1ccccc1)c1nnc(CCC(=O)N(C)C(C2CC2)C2CC2)o1 (stereo unspecified)	0	5.2	0	0	0
COc1ccc(-c2nc(-c3ccc(C(=O)O)cc3)no2)cc1	6.9	0	0	3.9	12.3
CCOC(=O)Cc1csc(NC(=O)c2ccc3c(c2)OCO3)n1	0	0	0	0	0
COc1ccccc1N=Nc1c(O)[nH]c2ccc(Br)cc12	6.4	0	1.0	0	0
CC1CCN(C(=O)C2CCCN(C(=O)c3ccc4c(c3)NC(=O)CS4)C2)CC1 (stereo unspecified)	0	-	0	0	0
CCOC(=O)c1cccc(NC(=O)c2ccc(N(C)C)cc2)c1	0	0	0	0	10.8
COc1ccc(/C=C/C(=O)OCC(=O)Nc2ncc(Cl)cc2Cl)cc1	0	0	1.1	0	0
Cc1[nH]nc(Nc2ccc(Br)cc2)c1[N+](=O)[O-]	0	5.6	1.3	0	12
COC(=O)N/N=C(\CCC(=O)O)c1cccs1	0	0	0	0	0
COc1ccc(Nc2ncnc3c2oc2ccccc23)cc1	0	0	0	0	12
O=C(CSc1cccs1)Nc1cccc2ccccc12	0	0	0	0	11
O=C(Nc1ccccn1)C1COc2ccccc2O1 (stereo unspecified)	0	0	0	0	0
SMILES	hcDAF-12 act	DAX1 inh-1	ssDAF-12 act	DAX1 inh-2	hgDAF-12 ag
O=C(/C=C\Nc1ccccn1)c1ccc(Cl)cc1	0	0	0	4.2	0
COc1cccc(CNC(=O)C2CCN(S(=O)(=O)c3ccc4c(c3)CCC(=O)N4)CC2)c1	0	5.0	0	0	0
COc1ccc(C(=O)Nc2ccccc2C(N)=O)cc1	0	0	0	0	12.6
COC(=O)[C@]12C[C@H](CC(=O)NCCC(C)C)C(=O)N(Cc3cccc4ccccc34)C1=C[C@H](C(C)(C)C)O[C@@H]2C	0	-	0	0	0
Cc1cc(/C=C2\C(=N)N3N=CSC3=NC2=O)c(C)n1Cc1ccccc1	0	5.4	0	0	0
O=C(NC(=S)NC1CCC(O)CC1)c1ccco1 (stereo unspecified)	0	0	0	4.1	0
Cc1cc(C)c(NC(=O)c2ccc3nccnc3c2)c(C)c1	0	0	0	0	0
COc1ccc(-n2c(SCC(=O)Nc3ccc4c(c3)OCO4)nc3sc4c(c3c2=O)CCCC4)cc1	0	-	0	0	0
CCCCC(=O)N[C@H]1CC[C@@]23CCCN2C(=O)CCC[C@H]3[C@H]1CCC	0	-	0	-	0
CCCCNC(=O)Cn1cnc([N+](=O)[O-])n1	0	4.8	0	0	0
O=C(CSc1nnc(-c2ccccn2)o1)Nc1ccccc1Cl	0	0	0	0	11
CCC(=O)Nc1ccc(S(=O)(=O)Nc2ncccn2)cc1	0	0	0	0	0
CCC(=O)Nc1ccc(S(=O)(=O)N2CCc3ccccc32)cc1	0	0	0	0	0
COC(=O)C1CN(CCO)CCS(=O)(=O)N1Cc1cn(Cc2ccccc2Br)nn1 (stereo unspecified)	0	-	0	0	0
O=C(C#Cc1ccccc1)Nc1ccccc1F	0	0	0	0	11
CCCCc1c(-c2ccccc2OC)ncn1Cc1ccc(OC)c(Cl)c1	0	-	0	0	0
CCOC(=O)C1=C(Nc2ccc(Br)cc2)C(=O)N(CC)C1	0	-	0	0	0
COc1cc(NC(=O)c2ccccn2)cc(OC)c1OC	0	0	0	0	0
O=C(NCC1COCCO1)C1CCN(S(=O)(=O)c2cccs2)CC1 (stereo unspecified)	0	-	0	0	0
O=S(=O)(Nc1nc2ccccc2nc1N1CCc2ccccc2C1)c1ccc(Br)cc1	22	0	2.4	5.8	16
COc1cccc(NC(=O)CN(C)CC(=O)Nc2ccc3c(c2)OCO3)c1	0	0	0	0	0
C[C@H](CO)N1C[C@H](C)[C@@H](CN(C)C(=O)Nc2ccc(-c3cccs3)cc2)OCc2cn(nn2)CCCC1=O	0	-	0	0	0
COc1ccc(CC(=O)NC2CCCCN(Cc3ccc(Cl)cc3)C2=O)cc1OC (stereo unspecified)	0	-	0	0	0
COC(=O)C1CN(C2CCCC2)CCS(=O)(=O)N1Cc1ccc(C(F)(F)F)cc1 (stereo unspecified)	0	-	0	0	0
CN(C)S(=O)(=O)c1cc(NC2CC(=O)N(c3ccc(F)cc3)C2=O)ccc1Cl (stereo unspecified)	0	10.1	0	0	0
